Data on 45 molecules can be found in PubChem BioAssay AID2685 (National Center for Advancing Translational Sciences (NCATS), 2010).

In all, about 320,000 compounds went through this assay and about 2,100 (0.66%) were called active. Not shown: some 53% with an inconclusive outcome. Calls follow the shape of the dose curve; as a rule, active = well fitted inhibition curve with a large enough effect in the signal ratio, with a control signal flat (not every such curve was filed as active); inconclusive = small, poorly fitted or top-dose-only effect, or effect the other way, or a change in a side signal; inactive = flat fitted curve, though single readings scatter; the % refers to the signal ratio. Many of the other results were omitted from the sample, so actives are more common in it than they were.
Potency is read from the fitted curve at half-maximal effect.

The experiment is described as follows: qHTS Assay for Lipid Storage Modulators in Drosophila S3 Cells.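 As to cell number change: cells counted by Cell Tracker Red CMTPX staining in the red channel.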 As to lipid storage change, negative = inhibition: % is scaled to controls: 0 for no effect and ±100 for the full control effect. The settings on record: BODIPY lipid droplet fluorescence, 18-24 h, cells fed with added oleic acid; cell number change: measured here: cell count max response; series mostly up to 46.1 µM; lipid storage change, negative = inhibition: at the top concentration. Put shortly:
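Drosophila S3 cells loaded with oleic acid (400 uM, as added) and compounds at several concentrations; lipid droplets imaged by 488-nm laser-scanning cytometry, 500–530 nm intensity and object ratio to cell channel. Percent activity normalized to 20 uM Triacsin C.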
On the technique in general: qHTS replaces the single test concentration by a dilution series.
For `COC(=O)CCn1[nH]c(=O)c2ccccc2c1=O`, the molecule was called inactive and the cell number change is -3.6%. As to `CN1C(=O)/C(=C/c2ccccc2Cl)Sc2ccc(C(=O)NCc3cccnc3)cc21`, the result was inactive and the cell number change worked out at -7.77%. Regarding `COc1cccc(Oc2cn[nH]c2-c2ccc(OCC(=O)NN)cc2O)c1`, the “lipid storage change, negative = inhibition” value was 18.3% (inactive) and the cell number change worked out at 0.872%. Take `Cc1ccc(C(=O)NCCn2cc(SCC(=O)Nc3cc(C)on3)c3ccccc32)cc1`: the “lipid storage change, negative = inhibition” value was -4.46% (inactive).

`CCCCn1nc(NS(=O)(=O)c2cccc3nonc23)c2cc3cccc(C)c3nc21`: the “lipid storage change, negative = inhibition” value is -12.1% (inactive). As for `CCOc1ccc(CCNC(=O)Cn2cccc2C(=O)c2ccccc2)cc1OCC`, the Potency was 16.4 µM (active) and the cell number change was -22.9%. Turning to `O=C(O)C1CCCN1C(=O)OCc1ccccc1` (stereo not given), the call was inactive and the cell number change came to 12.4%. `NC(=O)CN1C(=O)C(O)(CC(=O)/C=C\c2ccc3c(c2)OCO3)c2ccccc21` (stereo not given): the call was inactive and the cell number change was -3.53%.

With `Cc1cc(=O)[nH]c(SCC(N)=O)c1C#N`, the Potency is 23.1 µM (active) and the cell number change was -10.4%. As for `CCCOc1ccccc1/C=C1\SC(N)=NC1=O`, the “lipid storage change, negative = inhibition” value is 11.7% (inactive) and the cell number change worked out at 13.8%. Regarding `CN(C)CCCN(C(=O)COc1ccccc1)c1nc2ccc(F)cc2s1`, the call was inactive and the cell number change was -15.9%. With `CC1(C)CC(NC(=S)Nc2ccc([N+](=O)[O-])cc2)CC(C)(C)N1`, the result was inactive and the cell number change was 15.8%.

With `COc1cccc2c1OC1(C)CC2NC(=O)N1c1cccc(C(=O)N2CCN(c3ccccc3)CC2)c1` (stereo not given), the “lipid storage change, negative = inhibition” value is 0.139% (inactive) and the cell number change turned out to be 3.44%.

With `CN=C1S/C(=C\c2ccc(SC)cc2)C(=O)N1C`, the Potency was 0.13 µM (active) and the cell number change is 4.2%. For `COc1ccc(C(C[N+](=O)[O-])n2nc(C)cc2C)cc1` (stereo not given), the Potency was 5.17 µM (active) and the cell number change was found to be -16.7%. Turning to `C=CCc1ccc(OCCCCNC2CCCC2)c(OC)c1`, the cell number change is -17.8% and the lipid storage change, negative = inhibition was -10.2% [at 9.22 µM] (inactive). As for `Cc1sc2nc(COC(=O)c3ccc(N4CCCC4)c([N+](=O)[O-])c3)[nH]c(=O)c2c1C`, the “lipid storage change, negative = inhibition” value is 11.9% (inactive) and the cell number change is 5.98%. Turning to `CCOc1ccc(NC(=S)NC(=O)C2CCCC2)cc1`, the call was inactive. As for `CN1CCN(C(=O)/C(=C\c2ccccc2)c2ccccc2)CC1`, the Potency was 18.4 µM (active) and the cell number change was found to be -17.9%.

Regarding `C[C@@H]1CCC(=O)N(C[C@@H](C)CSc2ccccc2)CC1`, the molecule was classed as inactive and the cell number change was 11.7%. As to `N#Cc1c(OCC(=O)c2ccccc2)nc2c(c1-c1ccco1)CCc1ccccc1-2`, the Potency is 8.2 µM (active) and the cell number change was -13%. On to `O=C(Cc1ccccc1)NCC(=O)N/N=C/c1cccs1`, for which the “lipid storage change, negative = inhibition” value was 7.5% (inactive). Take `O=C(CCN1C(=O)/C(=C/c2cccs2)SC1=S)Nc1ccc(C(=O)O)c(O)c1`: the call was inactive and the cell number change was -26.8%. For `O=C(c1ccc(S(=O)(=O)NCc2ccco2)cc1)N1CCN(Cc2ccccc2F)CC1`, in that order: “inactive” and -10.8%.

Consider `COCCCn1c(C(=O)NC2CCCCC2C)cc2c(=O)n3cccc(C)c3nc21` (stereo not given), for which the Potency was 20.6 µM (active) and the cell number change was 8.96%. `COc1ccccc1N(CC(=O)Nc1ccccc1C(=O)N1CCOCC1)S(C)(=O)=O`: the “lipid storage change, negative = inhibition” value is 5.39% (inactive) and the cell number change was 1.26%. As for `O=C(Nc1ccc(OC(F)F)cc1)c1ccccn1`, the molecule was classed as inactive and the cell number change is 7.91%. As for `COc1ccc(-c2cc3nc(C)c(CCC(=O)N4CCN(c5ccccn5)CC4)c(C)n3n2)c(OC)c1`, the molecule was called inactive and the cell number change is -15.1%. Turning to `CN(Cc1ccccc1)c1nc2c(c(=O)[nH]c(=O)n2C)n1C`, the result was inactive and the cell number change was -14.1%.

Regarding `C=CCSc1nnc(CC(OC)OC)n1-c1ccccc1`, the result was inactive. `CCN(CC)CCNC(=O)c1ccc(NC(=O)c2ccc3c(c2)CCC3)cc1`: the call was inactive and the cell number change amounted to 2.22%.

Take `O=C(CSc1nnnn1C1CCCCC1)Nc1ccc(F)cc1`: the “lipid storage change, negative = inhibition” value was 0.247% (inactive) and the cell number change was -9.49%. Regarding `CCc1ccc(NC(=O)[C@H](Cc2ccccc2)NC(=O)C2CCN(C(=O)[C@@H](N)CC(C)C)CC2)cc1`, the “lipid storage change, negative = inhibition” value is -9.52% (inactive) and the cell number change was determined as 18%. With `COc1ccc(C(=O)Nc2cc3c(cc2OC)CCCC3)cc1Br`, the “lipid storage change, negative = inhibition” value was -6.54% (inactive) and the cell number change was found to be -12.7%. With `O=C(c1cc(COc2ccc(F)cc2Cl)on1)N1CCCC(OCc2cccnc2)C1` (stereo not given), the “lipid storage change, negative = inhibition” value is -18.4% (inactive) and the cell number change was -4.29%. Turning to `NC(=O)C1CCCN(Cc2ccc3ccccc3c2)C1` (stereo not given), the molecule was classed as inactive and the cell number change is 10.8%. On to `Cc1nn(Cc2ccc(Cl)cc2)c(C)c1NC(=O)CCCn1nc([N+](=O)[O-])c(Cl)c1C`, for which the “lipid storage change, negative = inhibition” value is -11.9% (inactive) and the cell number change is -11.8%. For `O=C(NCCN1CCOCC1)c1sc2cc(Cl)ccc2c1Cl`, the Potency is 4.61 µM (active) and the cell number change was -3.15%. For `COc1ccccc1CN1CCCCCC1`, the “lipid storage change, negative = inhibition” value was 4.08% (inactive) and the cell number change is 10.4%. For `COc1ccc(Nc2c3c(nc4ccccc24)CCC3)cc1`, the “lipid storage change, negative = inhibition” value is 5.42% (inactive) and the cell number change came out at 21.3%. Turning to `Cc1onc(-c2ccccc2)c1C(=O)N/N=C/c1ccc(Br)cc1`, the “lipid storage change, negative = inhibition” value was 24.8% (inactive) and the cell number change was found to be 8.96%. Take `Cc1ccc(Cn2c(=N)c(C(=O)NCCN3CCOCC3)cc3c(=O)n4ccccc4nc32)cc1`: the “lipid storage change, negative = inhibition” value is -18.6% (inactive) and the cell number change was 21.5%. `Cc1nn(Cc2ccc(Cl)cc2)c(C)c1NC(=O)C(c1ccccc1)c1ccccc1`: the Potency is 23.1 µM (active) and the cell number change was -18.5%. Regarding `O=C(CNc1cccc(S(=O)(=O)N2CCCC2)c1)Nc1cccc(Br)c1`, the “lipid storage change, negative = inhibition” value was 12.9% (inactive) and the cell number change is 14.3%. `O=c1[nH]c2ccccc2nc1/C=C/c1ccc(F)cc1`: the Potency is 9.2 µM (active) and the cell number change was 28.9%.
